{"source": "PubChem BioAssay AID624483", "about": "(NMMLSC, 2012)", "note": "In all, about 360,000 compounds went through this assay and about 11,000 (3.1%) were called active. Another 2% or so got no clear call; they are omitted. Rule as the data show it: active = fluorescence intensity above about 16000; inconclusive = no clear call, values can overlap the other calls; inactive = below that. Shown is part of a subset that was picked to be rich in actives."}
{"experiment": "compound fluorescence in toxin protease inhibitor counterscreen, primary screen, artefact control for toxin protease inhibitor project, biochemical, multiplex microsphere, HTS (AID 624483)", "conditions": "compound autofluorescence counterscreen, microsphere flow cytometry; hits give high values"}
{"smiles": "CC(C)C1CC2=C(C(=O)OC(C)(C)O2)C(c2ccc(F)cc2)O1", "note": "(stereo not drawn)", "fluorescence intensity": "5880 (inactive)"}
{"smiles": "COc1ccc(NC(=O)C2=C(C)NC(=O)NC2c2ccccc2[N+](=O)[O-])cc1", "note": "(stereo not drawn)", "fluorescence intensity": "4060 (inactive)"}
{"smiles": "COc1ccc(C(=O)CC2C(=O)N(C)C(=O)N(C)C2=O)cc1", "fluorescence intensity": "3490 (inactive)"}
{"smiles": "CC(=O)N1Cc2cc(C(=O)NCc3cccc(F)c3)nc(-c3cccc(C4=CCCCC4)c3)c2[C@H]1CCO", "fluorescence intensity": "5630 (inactive)"}
{"smiles": "COc1ccc(-n2c(=O)[nH]c3cc(C(=O)NCCc4ccc(OC)c(OC)c4)ccc3c2=O)c(OC)c1", "fluorescence intensity": "3790 (inactive)"}
{"smiles": "COc1ccc2oc(=O)c(C(=O)O)cc2c1", "fluorescence intensity": "20900 (active)"}
{"smiles": "C=CCn1c(N)cc(=O)nc1SCC(=O)Nc1cccc2ccccc12", "fluorescence intensity": "4460 (inactive)"}
{"smiles": "COc1ccc(C(=O)Cn2nnc(-c3ccc(N4CCOCC4)cc3)n2)cc1OC", "fluorescence intensity": "24200 (active)"}
{"smiles": "O=C(COC(=O)/C=C/c1ccc(OC(F)F)cc1)NC1CCCCC1", "fluorescence intensity": "5950 (inactive)"}
{"smiles": "CC1CCN(Cc2nc3c(c(=O)n(C)c(=O)n3C)n2CCc2ccccc2)CC1", "fluorescence intensity": "3630 (inactive)"}
{"smiles": "O=C(Nc1cccc2ccccc12)c1[nH]c(-c2ccccc2)c2c1C(=O)N(C1CC1)C2=O", "fluorescence intensity": "5310 (inactive)"}
{"smiles": "NC(=O)CSc1c[nH]c2ccccc12", "fluorescence intensity": "20300 (active)"}
{"smiles": "CCOC(=O)c1sc(N)c(C#N)c1COC(=O)C1=COCCO1", "fluorescence intensity": "4150 (inactive)"}
{"smiles": "CCOC(=O)c1sc(NC(=O)c2sc(C)nc2C)nc1C", "fluorescence intensity": "3060 (inactive)"}
{"smiles": "CC1(C(=O)Nc2cccnc2)Cc2c(-c3ccccc3)ccnc2O1", "note": "(stereo not drawn)", "fluorescence intensity": "2820 (inactive)"}
{"smiles": "CCOc1ccc(C(=O)COC(=O)c2ccc(-n3cnnn3)cc2)cc1", "fluorescence intensity": "5640 (inactive)"}
{"smiles": "COc1ccc(-c2cnc3c(c2)C(=O)N([C@H](C)CO)C[C@@H](C)[C@H](CN(C)Cc2ccccc2)O3)cc1", "fluorescence intensity": "3700 (inactive)"}
{"smiles": "CC(NC(=O)CN(C)S(=O)(=O)c1ccc(F)cc1)C1CC2CCC1C2", "note": "(stereo not drawn)", "fluorescence intensity": "3360 (inactive)"}
{"smiles": "O=C(NCC(F)(F)F)Nc1nnc(C(F)(F)F)s1", "fluorescence intensity": "2520 (inactive)"}
{"smiles": "CC12CN3CC(C)(CN(C1)C3c1cccs1)C2", "note": "(stereo not drawn)", "fluorescence intensity": "8490 (inactive)"}
{"smiles": "CC(=O)OC[C@@H]1CN(Cc2ccccc2)C[C@H](n2cnc3c(NCc4ccco4)ncnc32)O1", "fluorescence intensity": "3590 (inactive)"}
{"smiles": "CC(=O)N1C[C@@H](CO)[C@@H](N(C)C(=O)c2ccco2)C[C@H]1c1ccccc1", "fluorescence intensity": "6130 (inactive)"}
{"smiles": "C=CCn1c(SCc2csc(C)n2)nc2scc(-c3ccc(C)o3)c2c1=O", "fluorescence intensity": "21100 (active)"}
{"smiles": "O=C(Cc1ccccc1)N/N=C/c1ccc(Cl)cc1Cl", "fluorescence intensity": "23400 (active)"}
{"smiles": "CCN(C(=O)CSc1nnnn1-c1ccccc1OC)C1CCS(=O)(=O)C1", "note": "(stereo not drawn)", "fluorescence intensity": "5910 (inactive)"}
{"smiles": "CC(=O)Nc1cc(-c2ccccc2F)cn2c(-c3cccc(C(F)(F)F)c3)cnc12", "fluorescence intensity": "3600 (inactive)"}
{"smiles": "O=[N+]([O-])c1ccc(CN2CC(N3CCC(c4ccccc4)CC3)CS2(=O)=O)cc1", "note": "(stereo not drawn)", "fluorescence intensity": "4360 (inactive)"}
{"smiles": "OC[C@@H]1CN(C2CCCC2)C[C@H](n2cnc3c(NC4CCC4)ncnc32)O1", "fluorescence intensity": "2860 (inactive)"}
